Here are results for 38 compounds from PubChem BioAssay AID2320 (National Center for Advancing Translational Sciences (NCATS), 2010).

Results filed as inconclusive are left out. Where a call stands in place of a potency, no number is given. Calls of active or inactive are those of the source. Calls come from the whole dose curve.
Potency is the fitted concentration of half-maximal effect.

A short description of this experiment: A qHTS for Small Molecule Inhibitors of Shiga Toxin (Confirmatory). Note: nearly all actives have a fitted effect of over 75% in size. The note with it: Cell-based Shiga toxin protection reporter assay; series mostly up to 38.3 µM. (Quantitative high-throughput screening tests each substance at several concentrations.)
As for `CC(C)(C)C(=O)Cn1ncc(N2CCOCC2)c(Br)c1=O`, the Potency is 22.5 µM (active).

`CCCC[C@@H]1C[C@H]1[C@@H](NC(=O)c1ccco1)c1ccc(Cl)cc1`: the Potency is 8.95 µM (active).

As to `NNC(=O)c1ccc(NS(=O)(=O)c2ccc(Br)cc2)cc1`, the Potency result was “inactive”.

Turning to `O=C(NCCCO)/C(=C\c1ccco1)NC(=O)c1ccco1`, the Potency entry was “inactive”.

For the compound `CCOC(=O)c1c(C)[nH]c(C2=NNC(=NC3CC3)SC2)c1C`, the Potency was 0.0449 µM (active).

For the compound `CCN(C1CCCCC1)S(=O)(=O)c1ccc(S(=O)(=O)NCc2ccncc2)cc1`, the Potency entry is “inactive”.

`Cc1cc(C)nc(Sc2ccc3nnnn3n2)n1`: the Potency is 28.3 µM (active).

For the compound `CCOC(=O)c1[nH]c2ccc(OC)cc2c1NC(=O)C(C)N1CCC2(CC1)OCCO2` (stereo not drawn), the Potency result is “inactive”.

As for `C=CCn1c(=S)[nH]c2cc(-c3ccccc3)sc2c1=O`, the Potency was 0.0113 µM (active).

Take `Cc1nn(-c2ccc(Cl)cc2)c(N)c1C(O)(CSc1nccn1C)C(F)(F)F` (stereo not drawn): the Potency result is “inactive”.

Turning to `COc1cccc(/C=C/C(=O)c2cccc([N+](=O)[O-])c2)c1OC`, the Potency result is “inactive”.

For the compound `COc1cccc(C(C(=O)NC2CCCC2)N(C(=O)c2ccco2)C2CC2)c1OC` (stereo not drawn), the Potency was 8.95 µM (active).

As for `CCOC(=O)c1cnc2c(-c3cccc(Br)c3)cnn2c1C`, the Potency was 3.56 µM (active).

With `COC(=O)c1ccc(C)c(NC(=O)CCSc2ccc(Cl)cc2)c1`, the Potency result was “inactive”.

Take `CCN1CCN(Cc2nnc(-c3ccc(C)cc3)o2)CC1`: the Potency result is “inactive”.

Turning to `O=C(NCCc1c[nH]c2ccccc12)C(F)(F)F`, the Potency result was “inactive”.

`O=C(Cc1cccs1)Nc1ccc(-c2nnc(-c3ccco3)o2)cc1`: the Potency was 4 µM (active).

Turning to `Cn1nccc1C(=O)Nc1sc2c(c1C#N)CCCC2`, the Potency is 20 µM (active).

As for `O=C(Cc1c(F)cccc1Cl)c1ccc(O)cc1O`, the Potency result was “inactive”.

As for `CC(=O)c1ccccc1Oc1ncnc(N)c1[N+](=O)[O-]`, the Potency result was “inactive”.

For `O=C(O)c1cc(S(=O)(=O)Nc2ccc(OCc3ccccc3)cc2)ccc1Br`, the Potency was 7.11 µM (active).

Consider `COc1ccc(C(=O)CC(=O)C(=O)Nc2ccc(C)cc2Cl)cc1`, for which the Potency entry is “inactive”.

Take `Fc1ccccc1N=C1Nc2cccc3cccc1c23`: the Potency entry is “inactive”.

For the compound `COC(=O)c1c(NC(=O)c2ccn(C)n2)sc2c1CCC2`, the Potency is 2.83 µM (active).

As to `CCNc1c(NC(=O)c2cccs2)c(=O)oc2ccccc12`, the Potency result is “inactive”.

With `CCc1ccccc1NC(=O)Cn1nnc(-c2cccs2)n1`, the Potency result was “inactive”.

Take `Cc1ccc(NC(=S)c2nc3ccccc3s2)cc1`: the Potency is 0.895 µM (active).

For the compound `O=C(CCN1C(=O)c2cccc3cccc(c23)C1=O)NC1CCS(=O)(=O)C1` (stereo not drawn), the Potency entry was “inactive”.

As for `COC(=O)c1ccc(NC(=O)Cc2ccc(F)cc2)cc1`, the Potency was 5.65 µM (active).

Consider `Nc1nc(-c2nn(Cc3ccccc3F)c3ncccc23)ncc1C1CC1`, for which the Potency result is “inactive”.

As to `O=C(Nc1nnc(S(=O)(=O)N2CCOCC2)s1)c1cccc(Br)c1`, the Potency was 20 µM (active).

As to `CN1CCN(Cc2ccc(N)cc2)CC1`, the Potency entry is “inactive”.

In the case of `COc1ccc(NC(=O)CSc2nccn2-c2cccc(OC)c2)cc1`, the Potency entry is “inactive”.

Consider `CC(=O)c1ccc(NC(=O)C(C)Sc2nnc(C3CCCCC3)o2)cc1` (stereo not drawn), for which the Potency result was “inactive”.

For the compound `O=C(COc1ncnc2ccccc12)NCCC1=CCCCC1`, the Potency entry is “inactive”.

For `COc1ccc(C(=O)CSc2nnc(C(CO)NC(=O)c3ccc(OC)cc3)n2C)cc1` (stereo not drawn), the Potency result is “inactive”.

As to `COc1ccc(CNC(=O)C(OC(=O)c2ccco2)c2ccccc2F)cc1` (stereo not drawn), the Potency result is “inactive”.

Consider `Cc1cc(C)nc(SCC(=O)Nc2cc(C)on2)n1`, for which the Potency result is “inactive”.
